Results published in article PMC5540273 (PLoS ONE, 2017).

What was measured:
Conditions in all cases: concentration: 1 μM, replicates: in singlicate; n = 1
[1] = tested on: TYK2(JH2domain-pseudokinase)
TYRO3 = tested on: TYRO3
ULK1 = tested on: ULK1
ULK2 = tested on: ULK2
ULK3 = tested on: ULK3
VEGFR2 = tested on: T1, VEGFR2
T1 construct: gene KDR

VPS34 = tested on: T2, VPS34
T2 construct: gene PIK3C3

VRK2 = tested on: VRK2
WEE1 = tested on: WEE1
WEE2 = tested on: WEE2
WNK1 = tested on: WNK1
WNK2 = tested on: WNK2
WNK3 = tested on: WNK3
WNK4 = tested on: WNK4
YANK1 = tested on: T3, YANK1
T3 construct: gene STK32A

YANK2 = tested on: T4, YANK2
T4 construct: gene STK32B

YANK3 = tested on: T5, YANK3
T5 construct: gene STK32C

YES = tested on: T6, YES
T6 construct: gene YES1

YSK1 = tested on: T7, YSK1
T7 construct: gene STK25

YSK4 = tested on: T8, YSK4
T8 construct: gene MAP3K19
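Also: KINOMEscan kinase panel screen.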

Row | SMILES | %Inh [1] [%] | %Inh (TYRO3) [%] | %Inh (ULK1) [%] | %Inh (ULK2) [%] | %Inh (ULK3) [%] | %Inh (VEGFR2) [%] | %Inh (VPS34) [%] | %Inh (VRK2) [%] | %Inh (WEE1) [%] | %Inh (WEE2) [%] | %Inh (WNK1) [%] | %Inh (WNK2) [%] | %Inh (WNK3) [%] | %Inh (WNK4) [%] | %Inh (YANK1) [%] | %Inh (YANK2) [%] | %Inh (YANK3) [%] | %Inh (YES) [%] | %Inh (YSK1) [%] | %Inh (YSK4) [%]
1 | CN1CCN(Cc2cccc(-c3ccc4c(Nc5ccc(Oc6ccccc6)cc5)ccnc4c3)c2)CC1 [GW578342] | 5 | 12 | 0 | 0 | 2 | 16 | 0 | 26 | 0 | 0 | 0 | 15 | 31 | 49 | 3 | 0 | 0 | 88 | 12 | 0
2 | CNC(=O)c1ccccc1Nc1nc(Nc2ccc(N3CCOCC3)cc2)ncc1Cl.Cl [GSK1576028] | 99.7 | 85 | 99.6 | 81 | 99.8 | 90 | 0 | 21 | 99.7 | 100 | 12 | 5 | 39 | 0 | 58 | 30 | 24 | 98.7 | 68 | 99.9
3 | CN(c1ccc(NC(=O)Nc2cc(C(F)(F)F)ccc2F)cc1)c1ccnc(Nc2ccc(S(N)(=O)=O)cc2)n1 [GW809893] | 12 | 77 | 17 | 3 | 76 | 88 | 4 | 0 | 0 | 11 | 6 | 0 | 0 | 0 | 17 | 0 | 17 | 80 | 100 | 99.1
4 | Cc1ccc(C(=O)Nc2ccc(Nc3ccnc4cc(-c5nccs5)ccc34)cc2O)cc1.Cl [GW494702] | 15 | 19 | 4 | 0 | 3 | 2 | 18 | 28 | 0 | 0 | 6 | 41 | 38 | 39 | 9 | 0 | 11 | 33 | 0 | 30
5 | CC(C)c1nc(-c2cccc(NS(=O)(=O)c3c(F)cccc3F)c2F)c(-c2ccnc(Nc3ccc(N4CCOCC4)nc3)n2)s1 [GSK2008607] | 17 | 100 | 63 | 83 | 98.9 | 94.5 | 0 | 0 | 0 | 0 | 3 | 13 | 23 | 59 | 14 | 48 | 1 | 99.6 | 56 | 85
6 | COc1cccc(C(=O)Nc2cccc(Oc3ccc4nc(NC(=O)C5CC5)cn4n3)c2)c1 | 0 | 47 | 0 | 0 | 11 | 99.9 | 22 | 0 | 0 | 20 | 0 | 0 | 0 | 0 | 0 | 0 | 0 | 92.7 | 0 | 100
7 | O=C(O)C(F)(F)F.O=C(O)C(F)(F)F.O=c1[nH]ccc2nc(N[C@@H]3CCCNC3)nc(Nc3ccc(S(=O)(=O)N4CCOCC4)cc3)c12 [GSK2177277] | 93.2 | 15 | 100 | 88 | 99.9 | 74 | 91.5 | 77 | 66 | 13 | 0 | 29 | 13 | 0 | 96.6 | 89 | 74 | 75 | 94.2 | 99.7
8 | COc1ccc(CNC(=O)NC2CCN(c3ccnc(Nc4ccc(F)cc4)n3)CC2)cc1 [GSK1379788] | 35 | 0 | 0 | 0 | 0 | 0 | 17 | 14 | 39 | 0 | 0 | 7 | 23 | 27 | 7 | 0 | 0 | 0 | 0 | 14
9 | COc1cc(Nc2nccc(N3CCC(NC(=O)c4cc5ccccc5s4)C3)n2)cc(OC)c1OC (stereo not drawn) [GSK1379760] | 6 | 0 | 1 | 0 | 64 | 0 | 33 | 20 | 8 | 0 | 0 | 0 | 30 | 11 | 13 | 11 | 0 | 8 | 17 | 0
10 | O=C(Nc1cccc(-c2nn3ncccc3c2-c2ccnc(Nc3ccccc3)n2)c1)c1c(F)cccc1F [GSK198271] | 0 | 100 | 22 | 0 | 6 | 80 | 0 | 0 | 40 | 0 | 2 | 60 | 0 | 0 | 63 | 38 | 18 | 99.5 | 20 | 18
11 | O=C(Nc1cccc(-c2nn3ccccc3c2-c2ccnc(Nc3cccc(F)c3)n2)c1)c1c(F)ccc(F)c1Cl [GSK357952] | 0 | 81 | 21 | 0 | 13 | 12 | 22 | 0 | 0 | 3 | 3 | 0 | 43 | 0 | 34 | 75 | 23 | 98.7 | 0 | 0
12 | NCCCC(NC(=O)c1cc(Br)c(-c2ccnc3[nH]ccc23)s1)c1ccccc1.O=C(O)C(F)(F)F.O=C(O)C(F)(F)F (stereo not drawn) [GSK1287544] | 6 | 0 | 54 | 0 | 13 | 3 | 28 | 0 | 2 | 4 | 30 | 0 | 11 | 8 | 0 | 0 | 0 | 0 | 0 | 95.2
13 | Fc1ccc(-c2ncn(C3CCNCC3)c2-c2ccnc(Oc3ccc(-c4ccccc4)cc3)n2)cc1 [SB-245391] | 84 | 0 | 54 | 26 | 46 | 12 | 30 | 41 | 0 | 58 | 42 | 0 | 32 | 0 | 90.8 | 85 | 86 | 0 | 18 | 47
14 | COC(=O)Nc1nc2cc(Oc3ccc(NC(=O)Nc4cc(C(F)(F)F)ccc4F)cn3)ccc2[nH]1.Cl.Cl [GW681170] | 12 | 0 | 0 | 0 | 13 | 55 | 8 | 22 | 7 | 0 | 6 | 8 | 22 | 39 | 9 | 16 | 0 | 24 | 0 | 87
15 | CC(C)(C)c1ccc2nccc(Nc3cccc(O)c3)c2c1 [GW856795] | 32 | 0 | 0 | 19 | 0 | 50 | 52 | 100 | 0 | 13 | 0 | 0 | 40 | 0 | 0 | 0 | 0 | 5 | 0 | 0
16 | O=C(Nc1cccc(Oc2ccc3nc(NC(=O)C4CC4)cn3n2)c1)c1ccccc1C(F)(F)F | 0 | 36 | 0 | 0 | 1 | 99.8 | 0 | 0 | 22 | 0 | 0 | 0 | 0 | 13 | 0 | 0 | 0 | 50 | 9 | 70
17 | Nc1ncnc2c1nc(-c1ccccc1)n2-c1ccccc1 [SKF-97293] | 54 | 9 | 51 | 35 | 50 | 23 | 44 | 36 | 4 | 0 | 47 | 5 | 48 | 28 | 3 | 21 | 0 | 0 | 4 | 54
18 | COc1ccc(Nc2nccc(NCCNC(=O)c3cc4ccccc4s3)n2)cc1 [GSK1379896] | 0 | 11 | 14 | 0 | 0 | 0 | 18 | 17 | 14 | 0 | 6 | 55 | 10 | 29 | 12 | 0 | 0 | 5 | 0 | 0
